Consider seven compounds from PubChem BioAssay (Tox21).

The nature of test [1]: Nuclear factor erythroid 2-related factor 2/antioxidant responsive element (Nrf2/ARE) small molecule agonists: qHTS cell viability counter screen in human keratinocytes (AID 1919968; active = well fitted curve in the direction sought with a large enough effect in the repeat runs; an effect the other way counts as inactive or inconclusive; also: nearly all actives have a fitted effect of over 55% in size; also: potency is read from the fitted curve at half-maximal effect). The method, boiled down: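 Cytotoxicity was multiplexed with the Nrf2/ARE luciferase assay in the same wells. Stably transfected HaCaT keratinocytes were treated with test compounds for 23 h at 37 C. Cell viability was then measured by CellTiter-Fluor fluorescence.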

For test [2], the target named is KiSS-1 receptor (Homo sapiens) (UniProt Q969F8). Kind of test: Human kisspeptin (KISS1R) small molecule agonists, calcium flux assay in KISS1R-HEK293 cells (AID 1920064; active = well fitted curve in the direction sought with a large enough effect in the repeat runs; an effect the other way counts as inactive or inconclusive). The method, boiled down:
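Agonist activity is monitored as intracellular calcium rise in engineered HEK293 cells carrying human KISS1R. Cells are dye-loaded for 1 h at 37 C before compound addition, and fluorescence is recorded for 3 min.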

The nature of test [3]: G protein-coupled receptor (GPCR) small molecule agonists, calcium flux assay: HEK293 wild type cell line counter screen (AID 1920065). The method, boiled down:
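Seed cells, incubate 18 h (37 C, 5% CO2); add calcium dye, 1 h at 37 C; pin-transfer compounds, ATP control or DMSO; read fluorescence 480/540 nm each second for 3 min.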

Test [4] is described as follows: p53 small molecule agonists, cell-based qHTS assay with human liver microsomes (AID 1963577). The method, boiled down: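 Cells carrying a p53-responsive bla reporter were rested 5 h (37 C, 5% CO2) before compound transfer. Human liver microsomes plus NADPH, 0.5 mg/mL final apiece, supplied metabolism during the 16 h 37 C exposure.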
Test [5] is described as follows: p53 small molecule agonists, cell-based qHTS assay with rat liver microsomes (AID 1963578). The method, boiled down: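 Fluorescence from a beta-lactamase reporter under a p53 response element was measured after cells had been incubated 16 h at 37 C with test compound and rat liver microsomes plus NADPH (0.5 mg/mL final each).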
The nature of test [6]: p53 small molecule agonists, cell-based qHTS assay with human liver microsomes: qHTS cell viability counter screen (AID 1963579). Also: nearly all actives have a fitted effect of over 45% in size. Also: potency is read from the fitted curve at half-maximal effect. The method, boiled down:
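Seed p53RE-bla cells at 4,000 per well; incubate 5 h at 37 C; add compound, human liver microsomes and NADPH; incubate 16 h at 37 C; add CellTiter-Glo; after 30 min at room temperature, read luminescence.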

Test [7] is described as follows: p53 small molecule agonists, cell-based qHTS assay with rat liver microsomes: qHTS cell viability counter screen (AID 1963580). Also: nearly all actives have a fitted effect of over 45% in size. Also: potency is read from the fitted curve at half-maximal effect. The method, boiled down:
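After the beta-lactamase ratio was read, CellTiter-Glo was added to the same wells and luminescence measured at 30 min; cells had been treated 16 h at 37 C with compounds, rat liver microsomes and NADPH (0.5 mg/mL final each).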

A short description of test [8]: p53 small molecule agonists, cell-based qHTS assay: qHTS cell viability counter screen (AID 1963581). Also: nearly all actives have a fitted effect of over 45% in size. Also: potency is read from the fitted curve at half-maximal effect. The method, boiled down:
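Viability was counter-screened in parallel with the p53 agonist reporter by measuring intracellular ATP luminescence in the same HCT-116 p53RE-bla wells after 16 h compound treatment at 37 C.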

Test [9] is described as follows: p53 small molecule agonists, cell-based qHTS assay (AID 1963582; active = well fitted activation curve with a large enough effect in the signal ratio in the repeat runs, not every such curve was filed as active; the % refers to the signal ratio). The method, boiled down:
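Cells carrying a p53-responsive bla reporter are treated with test compounds for 16 h at 37 C; beta-lactamase activity is then detected with LiveBLAzer B/G FRET substrate after 2 h at room temperature.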

The target of test [10] is 5-hydroxytryptamine receptor 2A (Homo sapiens) (UniProt P28223). Kind of test: 5-hydroxytryptamine receptor 2A (HTR2A) small molecule antagonists, cell-based qHTS assay (AID 1963586). Also: nearly all actives have a fitted effect of over 45% in size. The method, boiled down:
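CHO cells stably expressing human HTR2A were plated for 18 h at 37 C, then loaded with calcium dye for 1 h. Compounds were preincubated 5 min at room temperature before DOI (4 nM solution) was added. Kinetic fluorescence was read for 3 min.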

The target is the same in test [11]. Kind of test: 5-hydroxytryptamine receptor 2A (HTR2A) small molecule agonists, cell-based qHTS assay (AID 1963587). Also: nearly all actives have a fitted effect of over 30% in size. Also: potency is read from the fitted curve at half-maximal effect. The method, boiled down:
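CHO cells stably expressing human HTR2A, plated 18 h, loaded with calcium dye 1 h at 37 C. Agonist mode: compounds added and intracellular calcium fluorescence recorded kinetically for 2 min at 1 sec intervals.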

Test [12] has as its target Muscarinic acetylcholine receptor M1 (Homo sapiens) (UniProt P11229). Kind of test: Cholinergic receptor muscarinic 1 (CHRM1) small molecule antagonists, cell-based qHTS assay (AID 1963588). Also: nearly all actives have a fitted effect of over 40% in size. Also: potency is read from the fitted curve at half-maximal effect. The method, boiled down: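 Compounds were tested at 15 concentrations in three independent runs. Dye-loaded CHRM1-CHO cells were exposed 5 min at room temperature before stimulation by acetylcholine added at 50nM. Intracellular calcium was read kinetically on FDSS for 3 min.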

Test [13] has the same target. The test can be described thus: Cholinergic receptor muscarinic 1 (CHRM1) small molecule agonists, cell-based qHTS assay (AID 1963589). Also: nearly all actives have a fitted effect of over 35% in size. The method, boiled down: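 Cells were plated and incubated 18 h at 37 C/5% CO2, loaded with calcium dye for 1 h at 37 C, then treated with compounds in DMSO. Fluorescence was recorded kinetically at 1 sec intervals.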
The nature of test [14]: cAMP Responsive Elements (CRE) small molecule agonists, cell-based qHTS assay (AID 1963590). The method, boiled down: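 Cells carrying a CRE-driven beta-lactamase reporter (HEK 293T) are seeded, incubated overnight (18 h), and treated with test compounds for 3 h at 37 C; reporter activity is then detected with a FRET substrate after 2 h at room temperature.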
A short description of test [15]: cAMP Responsive Elements (CRE) small molecule antagonists, cell-based qHTS assay (AID 1963591; active = well fitted inhibition curve with a large enough effect in the signal ratio in the repeat runs, not every such curve was filed as active; the % refers to the signal ratio). The method, boiled down: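 Cells (CRE-bla HEK 293T, DMEM with 10% dialyzed FBS and 25 mM HEPES) are seeded and incubated 18 h. Compounds are added with NKH477 agonist at 0.25 uM final for 3 h, then FRET substrate for 2 h.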
Test [16] deals with Beta-2 adrenergic receptor (Homo sapiens) (UniProt P07550). The test can be described thus: Adrenergic beta2 receptor (ADRB2) small molecule antagonists, cell-based qHTS assay (AID 1963592). Also: series mostly up to about 92 µM; nearly all actives have a fitted effect of over 50% in size. The method, boiled down: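 Assay format: CHO-ADRB2 cells, 18-20hr seeding at 37C/5% CO2, then compound plus 1nM isoproterenol agonist mix for 0.5hr RT. Homogeneous time-resolved fluorescence cAMP detection after 1hr, expressed as 665/615 nm ratio.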
Sequence of Beta-2 adrenergic receptor (Homo sapiens) (P07550 whole entry, looked up): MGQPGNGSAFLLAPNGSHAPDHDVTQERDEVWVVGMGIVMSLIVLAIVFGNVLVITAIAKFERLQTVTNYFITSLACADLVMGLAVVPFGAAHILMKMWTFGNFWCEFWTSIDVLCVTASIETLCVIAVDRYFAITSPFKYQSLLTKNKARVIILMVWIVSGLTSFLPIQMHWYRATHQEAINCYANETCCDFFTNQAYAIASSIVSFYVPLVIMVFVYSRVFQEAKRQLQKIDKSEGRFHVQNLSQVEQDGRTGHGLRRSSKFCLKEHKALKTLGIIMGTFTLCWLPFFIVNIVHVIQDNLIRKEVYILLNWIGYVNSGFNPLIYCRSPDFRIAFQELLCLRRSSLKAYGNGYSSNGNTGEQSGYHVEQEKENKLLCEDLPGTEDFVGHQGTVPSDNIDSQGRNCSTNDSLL

Test [17] has the same target. The test can be described thus: Adrenergic beta2 receptor (ADRB2) small molecule agonists, cell-based qHTS assay (AID 1963593).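 Also: CHO cells stably overexpressing human ADRB2.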 The method, boiled down:
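CHO cells stably over-expressing ADRB2 were plated overnight at 37C, then dosed with compounds plus a stimulation mix containing 100uM IBMX and 25uM Ro-20-1724 for 0.5hr at room temperature. cAMP was measured by HTRF competition, 1hr.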

Test [18] deals with D(2) dopamine receptor (Homo sapiens) (UniProt P14416). The test can be described thus: Dopamine D2 receptor (DRD2) small molecule agonists, cell-based qHTS assay (AID 1963594). Also: nearly all actives have a fitted effect of over 35% in size. The method, boiled down:
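HEK293 cells stably expressing human DRD2, pre-treated with PDE inhibitor Ro20-1724 (0.1 mM final) and compound 10 min at room temperature, then stimulated with NKH477 (200nM […]) for 30 min. cAMP read by HTRF (665/620 nm).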

The target is the same in test [19]. Kind of test: Dopamine D2 receptor (DRD2) small molecule antagonists, cell-based qHTS assay (AID 1963595; active = well fitted inhibition curve with a large enough effect in the signal ratio in the repeat runs, with a control signal flat; the % refers to the signal ratio). The method, boiled down:
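HEK293 cells stably expressing DRD2, preincubated with 0.1 mM Ro20-1724 and compounds 10 min, were stimulated with 200 nM NKH477 plus 12 nM quinpirole for 30 min at room temperature; cAMP measured by HTRF (665/620 nm).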

Test [20] can be described thus: Nuclear factor erythroid 2-related factor 2/antioxidant responsive element (Nrf2/ARE) small molecule agonists: luciferase reporter gene qHTS assay in human keratinocytes (AID 1919969). Also: nearly all actives have a fitted effect of over 35% in size. Also: potency is read from the fitted curve at half-maximal effect.

Where “and” joins values, the source holds several entries; their conditions need not be identical. Equal entries are not always repeated. Results filed as inconclusive are left out. More than one record can exist for a structure, and the calls need not agree. Calls of active or inactive are those of the source. Unless noted, calls follow the shape of the full dose curve.

Sequence of KiSS-1 receptor (Homo sapiens) (Q969F8 whole entry, looked up): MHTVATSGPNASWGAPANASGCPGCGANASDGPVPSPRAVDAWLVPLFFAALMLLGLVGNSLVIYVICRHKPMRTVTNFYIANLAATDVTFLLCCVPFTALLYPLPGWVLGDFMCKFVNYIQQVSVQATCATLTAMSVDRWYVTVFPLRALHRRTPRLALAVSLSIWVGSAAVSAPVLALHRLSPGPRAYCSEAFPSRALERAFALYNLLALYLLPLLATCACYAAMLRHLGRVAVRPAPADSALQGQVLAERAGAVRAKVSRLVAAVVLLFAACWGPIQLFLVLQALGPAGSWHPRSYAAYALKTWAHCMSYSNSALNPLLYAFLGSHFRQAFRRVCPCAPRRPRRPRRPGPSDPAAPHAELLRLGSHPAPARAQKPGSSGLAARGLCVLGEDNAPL
Sequence of D(2) dopamine receptor (Homo sapiens) (P14416 whole entry, looked up): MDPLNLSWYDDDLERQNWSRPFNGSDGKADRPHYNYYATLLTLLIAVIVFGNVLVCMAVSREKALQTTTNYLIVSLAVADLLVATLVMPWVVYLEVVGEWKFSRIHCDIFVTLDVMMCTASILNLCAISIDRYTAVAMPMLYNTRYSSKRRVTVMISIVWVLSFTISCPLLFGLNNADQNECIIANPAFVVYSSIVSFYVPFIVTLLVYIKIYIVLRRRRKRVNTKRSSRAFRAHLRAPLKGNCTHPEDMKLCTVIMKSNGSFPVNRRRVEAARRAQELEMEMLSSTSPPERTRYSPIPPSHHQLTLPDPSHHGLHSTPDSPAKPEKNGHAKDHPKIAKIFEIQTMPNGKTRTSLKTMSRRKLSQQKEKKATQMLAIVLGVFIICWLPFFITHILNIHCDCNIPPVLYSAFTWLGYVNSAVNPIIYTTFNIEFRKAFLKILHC
Sequence of 5-hydroxytryptamine receptor 2A (Homo sapiens) (P28223 whole entry, looked up): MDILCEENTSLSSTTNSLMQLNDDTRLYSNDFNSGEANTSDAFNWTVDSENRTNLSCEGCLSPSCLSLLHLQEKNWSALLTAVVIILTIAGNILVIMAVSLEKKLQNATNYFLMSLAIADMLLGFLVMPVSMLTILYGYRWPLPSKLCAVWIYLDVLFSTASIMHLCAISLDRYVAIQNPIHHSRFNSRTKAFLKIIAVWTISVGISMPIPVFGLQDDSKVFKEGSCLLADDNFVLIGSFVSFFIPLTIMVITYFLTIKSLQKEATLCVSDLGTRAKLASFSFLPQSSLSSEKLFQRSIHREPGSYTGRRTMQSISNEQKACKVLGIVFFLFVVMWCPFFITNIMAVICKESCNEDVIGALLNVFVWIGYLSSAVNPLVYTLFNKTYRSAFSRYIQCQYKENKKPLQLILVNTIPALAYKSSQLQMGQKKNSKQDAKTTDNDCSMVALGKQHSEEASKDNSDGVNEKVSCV
Sequence of Muscarinic acetylcholine receptor M1 (Homo sapiens) (P11229 whole entry, looked up): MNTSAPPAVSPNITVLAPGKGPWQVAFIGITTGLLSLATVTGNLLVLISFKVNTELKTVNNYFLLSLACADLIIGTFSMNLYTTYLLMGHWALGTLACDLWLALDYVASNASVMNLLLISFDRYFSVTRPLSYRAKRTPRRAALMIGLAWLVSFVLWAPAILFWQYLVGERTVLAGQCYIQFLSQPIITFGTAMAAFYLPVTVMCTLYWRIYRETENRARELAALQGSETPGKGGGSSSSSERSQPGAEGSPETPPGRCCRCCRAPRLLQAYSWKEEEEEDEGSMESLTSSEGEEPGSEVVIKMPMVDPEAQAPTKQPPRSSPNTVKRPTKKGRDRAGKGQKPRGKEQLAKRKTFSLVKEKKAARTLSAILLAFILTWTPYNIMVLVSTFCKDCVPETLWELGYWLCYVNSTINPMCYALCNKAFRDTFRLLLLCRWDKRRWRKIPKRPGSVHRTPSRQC

Consider `COc1ccc(CO)cc1`, for which the Potency result in [1], in [2], in [3], in [4], in test [5] and in test [6] was “inactive” throughout. The Potency result in [7], in test [8], in [9], in [10], in test [11] and in test [12] was “inactive” in each case. Besides, the Potency entry in test [13], in test [14], in test [15], in [16], in test [17] and in test [18] was “inactive” in each case. Moreover, the Potency entry in [19] is “inactive”.
Regarding `CCCCCCCCCCCCCCn1cc[n+](C)c1`, the Potency was 13.7 µM (active) and 27 µM (active) and inactive in test [1]; 40.9 µM (active) and 40.3 µM (active) and inactive in [6]; 28.9 µM (active) and inactive in test [8]; 21.9 µM (active) and 30.6 µM (active) and inactive in test [11]; 1.88 µM (active) and inactive in test [12]. Also, the Potency entry in test [20], in test [2], in [3], in [4], in test [9] and in test [10] was “inactive” each time. Besides, the Potency result in test [13], in test [14], in test [15], in [16], in test [17] and in test [18] was “inactive” throughout.
As for `OCC1CO1` (stereo not given), the Potency result in [1], in test [20], in [2], in test [4], in test [5] and in test [6] was “inactive” throughout. Further, the Potency result in [8], in [9], in test [10], in test [11], in test [12] and in test [13] was “inactive” each time. Also, the Potency result in [14], in [15], in [16], in [17], in [18] and in [19] was “inactive” in each case. Further, the Potency in test [7] was 41.5 µM (active) and inactive.
As to `CC(C)=CCN1CC[C@@]2(C)c3cc(O)ccc3C[C@@H]1[C@@H]2C`, the Potency result in test [1], in [20], in [2], in [3], in test [4] and in [6] was “inactive” in each case. The Potency result in test [7], in test [8], in [9], in [11], in [13] and in test [14] was “inactive” in each case. The Potency result in test [15], in [16], in test [17], in test [18] and in test [19] was “inactive” each time. Further, the Potency in test [12] was 9.28 µM (active).
In the case of `CCOP(=S)(OCC)Oc1nc(Cl)c(Cl)cc1Cl`, the Potency result in test [1], in [2], in test [3], in [6], in test [7] and in test [8] was “inactive” throughout. The Potency result in test [9], in [10], in test [11], in [12], in test [13] and in test [17] was “inactive” in each case. Also, the Potency result in [18] was “inactive”. In [20], the Potency was 27.4 µM (active) and 61.1 µM (active).
With `CC(C)N(C(=O)CCl)c1ccccc1`, the Potency was 54.5 µM (active) in [1]; 4.86 µM (active) and 10.9 µM (active) in test [20]. For the same compound, the Potency result in test [2], in test [3], in test [6], in test [7], in test [8] and in test [10] was “inactive” throughout. In addition, the Potency result in test [11], in test [13], in test [16], in test [17], in test [18] and in test [19] was “inactive” each time.
As to `Oc1cc(Cl)c(Cl)cc1Cl`, the Potency entry in [1], in [20], in test [2], in test [3], in test [6] and in [8] was “inactive” in each case. Also, the Potency entry in test [10], in [11], in test [12], in test [13], in test [15] and in test [16] was “inactive” throughout. Also, the Potency entry in [19] was “inactive”. For the same compound, the Potency in test [7] is 40.5 µM (active) and inactive.
